Screens (PubChem)
hDAT+cocaine – changed human dopamine transporter uptake under cocaine IC80; Q01959; LLC-PK1 hDAT cells, [14C]-dopamine uptake with cocaine IC80; actives deviate in either direction; B-score at 10 µM; 1.3% of 110,000 active;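 active means Z score or B-score, a plate-position-corrected score, falls beyond the plate's 99.7% confidence bounds, in either direction; inactive means both scores lie inside the 99.7% bounds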;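 further: scored against the spread of the other compound wells on the same plate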
PostGolgi yeast – growth inhibition of a yeast mutant, post-Golgi transport screen | post-Golgi transport phenotypic cell assay | inhibition, % at 10 µM | 0.9% of 98,000 active;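 further: yeast cells grown in 1536-well plates; yeast grown about 18 h at 30C before absorbance read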
Cav32 inh – inhibitors of human Cav3.2 T-type calcium channel | Cav3.2-expressing cells, Fluo-4 calcium fluorescence FDSS; hits give low values | B-score at 10 µM | AID 449739 | O95180 | 4% of 100,000 active;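 active means single-dose well whose peak fluorescence ratio is a statistical outlier from its plate by either plate-standardised score or position-corrected B-score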
PostGolgi ctrl – inhibits growth of the yeast control strain | efflux-deficient yeast background strain, growth absorbance A615, 16 h | inhibition, % at 10 µM | 5% of 98,000 active | AID 738
Smad3 FoxH1 inh – Smad3 (human) transcription factor binding inhibition; P84022; 0.29% of 88,000 active; TR-FRET Smad3/Dy647-FoxH1 peptide binding, europium anti-His; inhibition, % at 25 µM;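 active means compounds that reduce the energy-transfer binding signal between the protein and its labelled peptide by more than half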;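 further: 0% = Smad3 plus labelled peptide maximal FRET and 100% = peptide-only background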
TNAP act mid DEA – human TNAP activation, intermediate phosphate acceptor; P05186; purified TNAP, CDP-star luminescence, 100 mM DEA, 30 min; hits give high values; scale: 0 levamisole-inhibited, 1 vehicle-only enzyme; activation factor at 20 µM; 64,000 tested, under 10 active;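 active means activation factor of at least 2 at 20 µM, relative to controls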
Target sequence (P05186 whole entry, looked up): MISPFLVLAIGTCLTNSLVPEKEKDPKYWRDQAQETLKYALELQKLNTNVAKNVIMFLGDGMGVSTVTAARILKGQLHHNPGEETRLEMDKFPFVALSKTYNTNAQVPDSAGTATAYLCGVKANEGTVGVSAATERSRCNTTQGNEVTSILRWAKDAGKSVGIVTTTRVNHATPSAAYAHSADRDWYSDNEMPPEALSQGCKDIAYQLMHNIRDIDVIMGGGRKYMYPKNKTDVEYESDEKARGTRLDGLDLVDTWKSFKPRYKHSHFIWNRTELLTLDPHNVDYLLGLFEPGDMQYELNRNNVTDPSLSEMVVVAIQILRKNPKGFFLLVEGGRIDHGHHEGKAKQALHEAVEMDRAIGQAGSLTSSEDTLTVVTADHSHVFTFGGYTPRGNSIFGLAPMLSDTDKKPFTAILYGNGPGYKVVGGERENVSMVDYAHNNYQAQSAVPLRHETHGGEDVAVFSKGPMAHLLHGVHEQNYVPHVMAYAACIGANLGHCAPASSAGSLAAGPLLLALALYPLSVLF
* hit, by the source's call; nt = no result given. In the library only some 8.7% were active in any assay of this set; here they are far more common. Unless noted, no stated cut-off is given here; in the data, active means inhibition above about 30%; inactive means the rest.

SMILES	hDAT+cocaine	PostGolgi yeast	Cav32 inh	PostGolgi ctrl	Smad3 FoxH1 inh	TNAP act mid DEA
Cc1[nH]nc(-c2ccc(O)cc2O)c1-c1ccc(Cl)cc1	0.55	16	-4.8*	85*	8	1.1
O=C(NCc1ccccn1)Nc1ccc(Cl)c(Cl)c1	0.82	-9	-2.7	46*	5	0.9
Clc1cccc(CSc2nnc(-c3c[nH]c4ccccc34)o2)c1	0.24	-6	-0.14	25	nt	nt
COc1cc(C2CC(=O)c3c([nH]c(C(=O)OCCOC(C)C)c3C)C2)cc(OC)c1OC (stereo not given)	0.05	-1	-4.7*	16	nt	0.9
CC(C)c1cc(N2CCN(C(=O)c3ccco3)CC2)n2c(nc3ccccc32)c1C#N	0.1	-15	1.8	2	-7	1.2
CN(C)c1oc(-c2ccccc2Cl)nc1P(=O)(c1ccccc1)c1ccccc1	1.9	31*	-7.3*	7	nt	nt
Cc1ccc(NC(=O)c2ccc(-c3nn(C)c(=O)c4ccccc34)cc2)cc1	0.84	3	0.88	-3	3	nt
O=C1c2ccsc2SCCN1Cc1c(Cl)cccc1Cl	0.053	-5	-5.6*	19	7	nt
COc1ccc(Nc2nnc(Cc3ccccc3)c(=O)[nH]2)c(OC)c1	-0.92	2	-0.21	7	5	1
O=C(CS(=O)(=O)c1cn(Cc2cccc(F)c2)c2ccccc12)N1CCOCC1	0.25	-11	0.24	3	nt	1
O=S(=O)(c1cccs1)N1CCC(Cc2ccccc2)CC1	-0.14	-5	0.032	35*	8	1
COCCNC(=O)c1nn(-c2cc(OC)cc(OC)c2)c(=O)c2ccccc12	0.38	0	-0.095	1	15	0.9
N#Cc1ccccc1NC(=O)CSc1nnc(-c2ccccc2O)n1-c1ccccc1	1.3	-1	-0.7	17	2	1
CCN(CC)S(=O)(=O)c1ccc(NC(=O)Nc2cccc(C(F)(F)F)c2)cc1	1.1	6	-0.14	-7	nt	nt
CC(c1ccccc1)N1C(=O)c2ccc(C(=O)NCc3ccco3)cc2C1=O (stereo not given)	0.038	0	-3.9*	23	4	0.9
COc1ccc(C(=O)OC(C(=O)c2ccc(C)cc2)c2ccccc2)cc1 (stereo not given)	-0.62	-4	-0.96	11	nt	nt
CN1CCC(=C2c3ccccc3C=Cc3ccccc32)CC1	-0.076	nt	-5*	nt	2	0.9
CCn1c(-c2cccc(Br)c2)n[nH]c1=S	1	-3	-0.4	4	-9	0.9
O=C(CN1CCOCC1)N(c1ccccc1)c1ccc2ccccc2c1	-0.49	28	0.05	12	-9	0.9
Cc1ccc(-n2c(C)cc(/C=N/NC(=O)c3ccncc3)c2C)c(C)c1	0.37	1	-1.1	-8	nt	nt
COc1ccc(C(c2nnnn2C2CCCC2)N2CCC(C)CC2)cc1 (stereo not given)	-3*	0	-4.4*	16	-12	0.9
COc1ccc(-c2csc(NC(CO)c3nc4ccccc4n3Cc3ccc(C)cc3)n2)cc1 (stereo not given)	0.0029	nt	-0.54	nt	nt	nt
CCCc1cc(=O)oc2cc(OCC(=O)N(C)C)c(Cl)cc12	-0.067	0	0.98	7	-18	0.9
COc1ccc(/C(O)=C2\C(=O)C(=O)N(CCN(C)C)C2c2cc(OC)c(OC)c(OC)c2)c(C)c1 (stereo not given)	0.11	-7	0.79	9	-1	0.9
O=C(c1ccc2ccccc2c1)N1CCN(c2ccc(C(F)(F)F)cn2)CC1	0.46	-1	0.63	4	0	nt
SMILES	hDAT+cocaine	PostGolgi yeast	Cav32 inh	PostGolgi ctrl	Smad3 FoxH1 inh	TNAP act mid DEA
CCOc1ccccc1Nc1ncnc2c1cnn2-c1ccccc1	0.56	nt	-1.6	nt	10	1
O=C(CSc1nc2ccccc2[nH]1)Nc1cc(C(F)(F)F)ccc1N1CCOCC1	0.063	21	-6.9*	24	5	0.8
COc1cccc(/C=N/n2c(C)nc3ccccc3c2=O)c1O	0.35	-19	-0.8	18	-1	1
S=C(NCCSCc1c(Cl)cccc1Cl)Nc1ccccc1	1.6	-5	-5.8*	9	nt	nt
COc1ccccc1OCCN1C(=O)S/C(=C\c2ccco2)C1=O	-0.68	-1	-6.5*	10	nt	nt
O=C(CSc1nnc2scc(-c3ccccc3)n12)Nc1ccc2c(c1)OCCO2	0.44	1	-1.1	37*	0	0.9
Cc1nc2ccccn2c1C(=O)NCc1ccc2c(c1)OCO2	-0.16	21	0.32	0	-8	0.8
Cc1nc(SC2CC(=O)N(c3cc(Cl)cc(Cl)c3)C2=O)nc2c1CCCC2 (stereo not given)	0.6	14	-0.026	59*	-11	nt
COc1ccc(C2(CNC(=O)Cc3ccccc3)CCCC2)cc1OC	1	-1	0.7	10	3	nt
CC1(C)CC(=O)c2sc(NC(=O)C3COc4ccccc4O3)nc2C1 (stereo not given)	0.17	-6	-0.034	38*	5	nt
C#CC(CO)N(CCN(Cc1ccccc1)C(C#C)CO)Cc1ccccc1 (stereo not given)	0.16	9	-6.7*	29	-1	0.9
COc1cccc(Cn2cnc3c(NS(=O)(=O)c4cc(Cl)ccc4Cl)c(C)c(C)cc32)c1	2.4	8	-5.4*	22	nt	nt
CN(Cc1nc(-c2ccncc2)no1)S(=O)(=O)c1ccc(Br)cc1	-0.64	-7	-1.3	31*	-2	0.8
Cc1ccc(CN2C(=O)C(C)(C)Oc3ccc(C(=O)N4CCCCC4)cc32)cc1	1.6	-16	-5.2*	26	9	0.9
OC1CCN(c2c3c(nc4cc(-c5ccc(F)cc5)nn24)CCC3)CC1	1.5	2	-0.057	49*	8	nt
CCOc1cc(C2C(C#N)=C(N)Oc3n[nH]c(-c4ccccc4)c32)ccc1O (stereo not given)	-0.039	16	-1.9	12	nt	0.6
COc1cccc(NC(=O)CN(c2cccc(F)c2)S(C)(=O)=O)c1	-0.61	-7	0.39	22	4	0.9
CCn1c(SCCOc2ccc(Cl)cc2)nnc1-c1cccs1	1.5	1	-5.2*	27	10	0.9
N#Cc1nc(-c2ccco2)oc1NCCCn1ccnc1	0.64	-3	-5.8e-06	10	-8	0.9
C#CCN1C(=O)C(O)(CC(=O)c2ccc3c(c2)OCCO3)c2ccccc21 (stereo not given)	0.81	-6	-3.8*	-4	-8	1
CC(Sc1nnnn1-c1ccccc1)C(=O)Nc1ccc(Cl)cn1 (stereo not given)	0.91	1	-5.1*	-3	0	0.9
CSc1ccc(S(=O)(=O)NCc2ccccc2Cl)cc1	-0.86	-11	-4*	29	3	0.8
CCC1CCCCN1CC(=O)Nc1cc(C)nn1-c1nc(C)cc(C)n1 (stereo not given)	0.26	8	0.027	7	6	1
CCNCCNC(=O)c1c(O)c2ccccc2n(CC)c1=O	0.56	0	0.81	41*	nt	0.9
